The values below come from PubChem BioAssay AID977606 (Broad Institute, 2014).

About 430 (29%) of roughly 1,500 compounds were called active. The rule behind the calls is not given here. These entries were drawn from the full list. Where a call stands in place of a potency, no number is given. Potency and affinity values are given separately.

The assay in a line: glucose-independent GLuc insulin release activation – cell-based, INS-1E, Gaussia luciferase, luminescence, cherry-pick, counter-screen for glucose-dependent insulin secretion activators, dose response (AID 977606). Particulars: INS-1E Gaussia luciferase insulin secretion, no glucose, 100% = twice neutral-control luminescence; series mostly up to 35 µM.
Consider `Cc1cccc(C)c1OCCCn1ccnc1`, for which the compound was classed as inactive. Consider `CCSc1ncnc2sc3c(c12)CCC3`, for which the result was inactive. As for `O=C1c2cccnc2C(Nc2cccc(F)c2)N1Cc1ccco1` (configuration not stated), the outcome was inactive.

In the case of `C[C@@H]1CN([C@H](C)CO)C(=O)CCCn2nncc2CO[C@H]1CN(C)C(=O)Nc1ccnc(N2CCOCC2)c1`, the compound was called inactive.

For `Cc1ccc(-c2nc(C#N)c(NCC3CCCO3)o2)cc1` (configuration not stated), the result was inactive.

For `CCOc1ccc(Nc2oc(-c3cccc(Cl)c3)nc2C#N)cc1`, the result was inactive. For `CN1CCN(C(=O)c2cccc(-c3cnc4cnc(-c5ccccc5Oc5ccccc5)cn34)c2)CC1` the value was “inactive”; for `N#Cc1ccc(-c2ccc3c(c2)[C@@H]2[C@@H](CCN2C(=O)C2CCCC2)[C@@H](CO)N3)cc1`, “inactive”. For `COc1ccccc1C(=O)N/N=C(\C)CC(=O)Nc1ccc2c(c1)OCCO2` the value was “inactive”.

Turning to `COc1ccc(-n2c(=S)[nH]c3cc(C(=O)Nc4ccc(OC)c(OC)c4)ccc3c2=O)cc1`, the compound was classed as inactive. On to `C=CCc1ccccc1Oc1cc(OC)nc(N)n1`, for which the outcome was inactive. For `COc1ccccc1CNC(=O)CCNS(=O)(=O)c1ccc2[nH]c(=O)oc2c1` the value was “inactive”; for `COc1ccc(-c2ccc(SCc3ccccn3)nn2)cc1OC`, “inactive”.

`CC(C)NC(=O)C1(C)CCN1Cc1cccc(C#N)c1` (configuration not stated): the result was inactive.

For the compound `CC1(C(=O)NCc2ccccc2)CN(S(C)(=O)=O)CC(=O)N1C1CC1` (configuration not stated), the outcome was inactive. Consider `Cc1ccccc1CN(C)Cc1cc(=O)oc2c(C)c(C)ccc12`, for which the compound was classed as inactive. For `C[C@H]1CN=C(N(C)C)N1CC1CCCC1` the value was “inactive”. For `Cc1nn(-c2ccccc2)c(N2CCCC2)c1/C=N/O` the value was “inactive”; for `COc1ccccc1NS(=O)(=O)c1cccc(C(=O)N/N=C/c2c(C)nn(-c3ccccc3)c2N2CCCC2)c1`, “inactive”.

For the compound `COc1ccc(S(=O)(=O)Nc2cccc(-c3ccc4nncn4n3)c2)cc1F`, the result was inactive. For `COc1ccc2c(c1)CCc1cc(C(=O)O)sc1-2` the value was “inactive”; for `CNC(=O)c1[nH]nc2c1CCc1cc(OC)ccc1-2`, “inactive”. For `COc1ccc2c(c1)[C@@]1(OCCC=C[C@H]1C)C(=O)N2CC1CC1` the value was “inactive”; for `CCOc1ccc(C(C)=O)cc1COC(=O)CN1C(=O)NC2(CCCC2)C1=O`, “inactive”; for `NC(=O)C1CCN(c2nc(-c3ccccc3)nc3ccccc23)CC1`, “inactive”. For `CN(Cc1ccccc1)c1ncnc2[nH]ncc12` the value was “inactive”. Regarding `O=C(Nc1ccc(F)cc1)c1cccnc1Oc1ccccc1`, the compound was classed as inactive.

For the compound `c1ccc(-c2ccccc2OCCN2CCCCC2)cc1`, the compound was classed as inactive.

For `N#Cc1sc2nc3c(c(-c4cccnc4)c2c1N)CCC3`, the compound was classed as inactive. For `Cc1ccc(CS(=O)Cc2ccc(C(=O)NCc3ccccc3)o2)cc1` (configuration not stated) the value was “inactive”.

In the case of `Cc1cccc(C)c1NC(=O)C1c2ccccc2OCC(=O)N1CCCN1CCOCC1` (configuration not stated), the outcome was inactive.

`Cc1ccc(C(=O)n2nc(-c3cccnc3)nc2N)cc1`: the compound was called inactive. For `COc1ccc(OCC(=O)NNC(=O)Cn2c(=O)cnc3ccccc32)cc1` the value was “inactive”; for `CC(=O)NCCc1nc2ccccc2n1CCOc1cccc(C)c1`, “inactive”. For `CCCCCCn1c(-c2cccs2)n[nH]c1=S` the value was “inactive”; for `CCN1CCN(CC(=O)Nc2ccc(C(C)=O)cc2)CC1`, “inactive”. For `COc1ccc(OC)c(-c2nnc3n2N=C(c2ccc(OC)c(OC)c2)CS3)c1` the value was “inactive”; for `CC[C@@H]1CC2=C(C(=O)OC(C)(C)O2)[C@H](c2ccc(F)cc2)O1`, “inactive”; for `C#Cc1cccc(-n2nnc(C(=O)OC)c2-c2ccccc2)c1`, “inactive”.

For `CCOC(=O)c1sc2nc(-c3ccccc3)ccc2c1N`, the result was inactive. On to `Cc1cc(-c2ccccc2)n2nc(N)nc2n1`, for which the compound was classed as inactive. As to `CNC(=O)C1CC(=O)N(c2ccc(OCC(=O)Nc3ccccc3)cc2)C1` (configuration not stated), the outcome was inactive.

With `CCCc1cc(=O)oc2cc(OCC(=O)NC3CCN(Cc4ccccc4)CC3)ccc12`, the result was inactive. Regarding `Cc1ccc2c(c1)c(-c1ccccc1)nc1nncn12`, the compound was called inactive. For `CCC(CC)NC(=O)c1ccccc1Oc1ccccc1` the value was “inactive”; for `COc1ccc(C2=Nn3c(nnc3-c3ccncc3)SC2)cc1OC`, “inactive”. For `C/C(Cl)=C\Cn1c(N2CCCC2)nc2c1c(=O)n(C)c(=O)n2C` the value was “inactive”; for `CCOc1cc(/C=C(\CC(=O)O)c2nc3ccccc3s2)ccc1OC`, “inactive”; for `C=CCN1C(=O)CSc2ccc(C(=O)OCC)cc21`, “inactive”. For `CC(NC(=O)C1CCCN1S(=O)(=O)c1ccc2c(c1)n(C)c(=O)c(=O)n2C)c1ccccc1` (configuration not stated) the value was “inactive”; for `N#CCCN(Cc1ccccc1)C(=O)c1cccs1`, “inactive”; for `CNc1nc(Cl)nc2c1ncn2-c1ccccc1`, “inactive”. On to `COc1ccc(CCN2CC(=O)NC(=O)C2)cc1OC`, for which the result was inactive. For `CCOC(=O)Cn1c(=O)n(Cc2ccccc2)c(=O)c2cccnc21` the value was “inactive”; for `COc1ccc(S(=O)(=O)Nc2ccc3c(c2)OCO3)cc1OC`, “inactive”. For `C[C@@H]1O[C@H](C2CCCC2)CC2=C1C(=O)OC(C)(C)O2` the value was “inactive”; for `COc1ccc(S(=O)(=O)N2CCOCC2)cc1NC(=O)COc1ccccc1`, “inactive”; for `CCOc1ccc(C(=O)OCC(=O)Nc2cc(C)on2)cc1OCC`, “inactive”. For `COc1cc(C(C(=O)NC2CCCC2)N(Cc2ccco2)C(=O)c2snc(C(N)=O)c2N)cc(OC)c1OC` (configuration not stated) the value was “inactive”; for `N#CN=CN1CC=C(c2ccc(Cl)cc2)CC1`, “inactive”. Turning to `CCOC(=O)c1cc(CC)sc1NC(=O)COC(=O)c1cnccn1`, the compound was called inactive. As to `CC(=O)Nc1sc(C)c(C)c1C(=O)OCC(=O)Nc1cc(S(C)(=O)=O)ccc1Cl`, the outcome was inactive. For `COc1ccc(CCNCc2cc3ccc(C)cc3[nH]c2=O)cc1OC`, the outcome was inactive. For `COc1cc(OC)c(OC)cc1CCC(C)NC(=O)Cc1ccccc1` (configuration not stated) the value was “inactive”. As for `COc1cc2c(cc1OC)-c1cc(Nc3ccc(N(C)C)cc3)nc(=O)n1CC2`, the call was inactive. With `COc1ccc(N2CC(NS(=O)(=O)c3cccs3)CC2=O)cc1OC` (configuration not stated), the compound was called inactive. For `O=C(O)c1ccc(-c2nc(-c3ccccc3)c(-c3cccs3)[nH]2)cc1` the value was “inactive”; for `CCOC(=O)Cn1nc(-c2ccccc2)c(-c2ccccc2)nc1=O`, “inactive”; for `O=C(Cc1c[nH]c2ccccc12)N[C@@H](Cc1c[nH]c2ccccc12)C(=O)O`, “inactive”.

For the compound `Cc1ccc(S(=O)(=O)N(C)c2nc3ccccc3n3c(C(C)C)nnc23)cc1`, the call was inactive. For `C=CCc1cccc(/C=N/NC(=O)CCC(=O)Nc2ccc(C)cc2)c1O` the value was “inactive”. For `O=C(N/N=C/c1cc(Cl)ccc1O)c1ccc(Br)cc1` the value was “inactive”; for `COc1ccc(-c2nnc(-c3cccs3)o2)cc1OC`, “inactive”. Turning to `CC(=O)c1cccc(N(CC(=O)NC2CCCCC2)C(=O)Cn2nnc(-c3ccccc3)n2)c1`, the compound was called inactive. For `CCCCOc1ccc(-c2nnn(CC(=O)c3c[nH]c4ccccc34)n2)cc1` the value was “inactive”; for `Cc1ccc2c(c1)C=CC(C#N)N2C(=O)c1ccccc1` (configuration not stated), “inactive”. For `CC(=O)N1CCN(c2nc(-c3cccs3)nc3ccccc23)CC1` the value was “inactive”; for `CN[C@H]1C[C@@H](c2ccccc2)N(C(C)=O)C[C@H]1CO`, “inactive”; for `CCOC(=O)N1CCN(S(=O)(=O)c2ccc3c4c(cccc24)C(=O)N3)CC1`, “inactive”. For `C=CCn1cc(Cl)cc(C(=O)Nc2ccccc2)c1=O` the value was “inactive”. For `CS(=O)(=O)c1nc(S(=O)(=O)c2ccc(Cl)cc2)c(N2CCCCCC2)s1`, the compound was classed as inactive. For `c1ccc(-c2nnc3ccc(N4CCC5(CC4)OCCO5)nn23)cc1` the value was “inactive”; for `O=C(O)c1ccc(-n2nnnc2SCc2ccccc2Br)cc1`, “inactive”. For `CCC1OC(C2CC2)CC2=C1C(=O)OC(C)(C)O2` (configuration not stated) the value was “inactive”; for `c1ccc(CCN2CCN=C2Nc2ccccc2)cc1`, “inactive”. For `O=C(NC1CCCCC1)C(c1ccc(F)cc1)N(Cc1ccccc1)C(=O)CN1C(=O)c2ccccc2S1(=O)=O` (configuration not stated) the value was “inactive”; for `COc1ccc(/C=N/NS(=O)(=O)c2ccccc2)cc1OC`, “inactive”.

`COc1cc(C(=O)O)ccc1OCc1ccccc1`: the compound was classed as inactive.

For `O=C(O)c1ccc(-n2nnnc2SCc2cccc(Br)c2)cc1`, the result was inactive. Consider `CCCCNc1cc(Cl)nc(N)n1`, for which the compound was called inactive.

In the case of `O=C(N/N=C/c1ccncc1)c1cc(-c2ccc(Br)s2)[nH]n1`, the compound was called inactive. For `CC1=CC(c2ccccc2)n2nc(NC(=O)CCC(=O)O)nc2N1` (configuration not stated) the value was “inactive”; for `CC(=O)NCCNC(=O)CNC(=O)c1ccc(Cl)cc1`, “inactive”. For `C=CCn1cnc2scc(-c3ccc(OC)cc3)c2c1=O` the value was “inactive”; for `COc1cc2c(cc1OC)/C(=C/C(=O)c1ccc(NC(C)=O)cc1)NCC2`, “inactive”; for `COC(=O)c1sc2ccccc2c1NC(=O)c1cccs1`, “inactive”.

As for `O=C(Nc1nonc1NC(=O)c1cccs1)c1cccs1`, the compound was called inactive.

For `CCOc1ncccc1C(=O)Nc1ccc(S(=O)(=O)Nc2nccs2)cc1`, the call was inactive. For `O=C(O)c1cccc(N/N=C/c2sc(N3CCOCC3)nc2-c2ccccc2)c1` the value was “inactive”; for `Cc1ccc(CC2S/C(=N/c3ccccn3)NC2=O)cc1` (configuration not stated), “inactive”.

For `Cc1ccc(NC(=O)CC2S/C(=N/N=C/c3c[nH]c4ccccc34)NC2=O)cc1` (configuration not stated), the result was inactive. For the compound `CCc1ccc2c(c1)cc(CN(Cc1ccco1)C(C)=O)c1nnnn12`, the call was inactive. For `N#CCc1nn2c(-c3ccccc3)ccnc2c1C#N` the value was “inactive”. For `O=C(OCc1c(-c2ccccc2)ncc2ccccc12)c1cccs1` the value was “inactive”; for `O=C(NCc1ccco1)c1ccc2c(=O)n(CCC3=CCCCC3)c(=O)[nH]c2c1`, “inactive”; for `Cc1c(CC(=O)O)c(=O)oc2c(C)c(OCc3ccccc3Br)ccc12`, “inactive”. As to `N#Cc1c(N)n(C2CCCCC2)c2nc3ccccc3nc12`, the compound was classed as inactive. For `COc1ccc(-n2c(O)cnc2Nc2nc(C)cc(C)n2)cc1OC` the value was “inactive”; for `CCn1ccc(C(=O)Nc2ccccc2SC)n1`, “inactive”. For `CCOC(=O)Cn1c(=O)n(Cc2ccc(OC)cc2)c(=O)c2cccnc21` the value was “inactive”; for `COc1ccc(CNC(=O)COC(=O)c2cc(C)nc3ccccc23)cc1`, “inactive”; for `Cc1ccc(NC(=O)[C@@H](Cc2ccccc2)NC(=O)[C@H]2O[C@@H](n3ccc(=O)[nH]c3=O)[C@H](O)[C@@H]2O)cc1C`, “inactive”.
